IL-1B inflam inh: inflammasome signaling inhibition, IL-1 beta readout; THP-1 LPS/ATP IL-1B secretion, AlphaLISA, 16 h; stronger effect = lower value; activity change, % at 57.5 µM; hit rate 4.7% among 360,000; in the data active means activity change below about -50%; inconclusive means mostly about -30% to -49%
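Secreted IL-1B measured by AlphaLISA bead assay after 16 h compound exposure of THP-1 cells; compounds (final up to 57.5 uM) added 1 h before LPS (250 ng/mL) and ATP (1.25 mM) stimulation; lower signal means less secretion.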
TGFb inhibitor: blocks TGF-b signaling. HepG2 CAGA-GFP TGF-b/SMAD3 reporter, GFP fluorescence, 18 h; TGF-beta stimulated, 500 pg/mL final. Potency, µM (highest dose often 46.1 µM), usual class: inhibitors. hit rate 1.2% among 410,000. AID 588855; further: nearly all actives have a fitted effect of over 65% in size
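GFP signal (ex488/em500-530) from TGF-beta-stimulated HEPG2 CAGA-GFP cells, 500 pg/mL final, 18 h at 37 degrees C in DMEM plus 1% FBS, normalized to unstimulated and DMSO-stimulated controls.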
DT40 TDP1 no CPT: qHTS for Inhibitors of human tyrosyl-DNA phosphodiesterase 1 (TDP1): qHTS in cells in absence of CPT; DT40 Tdp1-/- hTDP1 cells, no CPT, ATP luminescence, 48 h; Potency, µM (series often up to 46.2 µM), hits mostly inhibitors; hit rate 15% among 420,000; further: nearly all actives have a fitted effect of over 55% in size
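Cells were dispensed at 400 per well, compounds added by pin tool, plates incubated ≥48 hr at 37 °C, then CellTiter-Glo added for 30 min at room temperature before luminescence reading. Line: DT40 Tdp1-/- complemented with hTDP1; camptothecin omitted.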
TDP1 block: inhibitors of human tyrosyl-DNA phosphodiesterase TDP1. hit rate 0.28% among 350,000. Q9NUW8. recombinant TDP1, AlphaScreen DNA substrate cleavage. Potency, µM (top dose mostly 130 µM), hits mostly inhibitors; further: nearly all actives have a fitted effect of over 40% in size
Target sequence (Q9NUW8 whole entry, looked up): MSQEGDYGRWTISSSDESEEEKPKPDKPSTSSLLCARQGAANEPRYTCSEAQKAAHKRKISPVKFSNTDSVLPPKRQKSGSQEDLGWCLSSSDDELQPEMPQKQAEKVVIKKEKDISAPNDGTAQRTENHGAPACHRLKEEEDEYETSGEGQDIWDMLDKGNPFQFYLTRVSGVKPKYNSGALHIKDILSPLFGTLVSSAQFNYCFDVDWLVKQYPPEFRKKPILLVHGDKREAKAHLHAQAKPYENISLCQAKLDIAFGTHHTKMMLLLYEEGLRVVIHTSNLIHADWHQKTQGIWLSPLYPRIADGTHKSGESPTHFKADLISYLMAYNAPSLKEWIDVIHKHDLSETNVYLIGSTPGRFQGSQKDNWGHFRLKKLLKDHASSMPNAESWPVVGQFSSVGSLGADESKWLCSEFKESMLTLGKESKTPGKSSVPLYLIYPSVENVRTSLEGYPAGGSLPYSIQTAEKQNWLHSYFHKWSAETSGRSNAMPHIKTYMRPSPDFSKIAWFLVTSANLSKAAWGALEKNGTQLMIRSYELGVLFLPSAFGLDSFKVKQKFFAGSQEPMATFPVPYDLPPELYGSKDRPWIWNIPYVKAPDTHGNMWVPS
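AlphaScreen read-out: signal falls as enzyme removes the 3' tyrosine-FITC from a 5'-biotinylated DNA oligo (15 nM, 5 min, RT). Enzyme was E. coli-made recombinant Tdp1 at 1 nM, exposed to compound for 15 min beforehand; beads 10 ug/ml, 10 min.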
TDP1 cell CPT: DT40-hTDP1 cell growth loss with CPT; AID 686979; hit rate 12% among 420,000; chicken DT40 Tdp1-/-;hTDP1 cells + 20 nM CPT, ATP luminescence, 48 h; Potency, µM (highest dose often 46.2 µM), hits mostly inhibitors; further: nearly all actives have a fitted effect of over 55% in size
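Chicken DT40 Tdp1-/- cells stably complemented with human TDP1 were seeded at 400 cells/well in medium containing 20 nM camptothecin, exposed to pin-transferred compounds, and grown at 37 °C for at least 48 hr. Viability was read as ATP luminescence.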
HepG2 tox: kills HepG2 cells in TGF-b inhibitor counter-screen. Potency, µM (series often up to 46.1 µM), usual class: cytotoxic. hit rate 0.76% among 410,000. HepG2 CAGA-GFP viability, ATP luminescence, 18 h
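CellTiter-Glo luminescence gave cytotoxicity after 18 hours at 37 degrees C. The cells were HepG2 CAGA-GFP in 1% FBS DMEM, stimulated with 500 pg/mL TGF-beta after compound addition. %Activity was normalised to no-cell wells (complete cell-killing) and DMSO (no toxicity), and curves were fitted and classified.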
Numbers stand for hits; i = inactive; ? = inconclusive; nt = no result given; [ ] = dose if it differs, or a comment. In the library only some 19% were active in any assay of this set; here they are far more common. Unless noted, the call rests on the fitted dose curve; in most records, active means well fitted curve in the direction sought with a large enough effect; inconclusive means small, poorly fitted or top-dose-only effect, or another doubt; inactive means no such curve, though single readings can be large; an effect the other way counts as inactive or inconclusive.

SMILES	IL-1B inflam inh	TGFb inhibitor	DT40 TDP1 no CPT	TDP1 block	TDP1 cell CPT	HepG2 tox
O=C(NCCN1CCOCC1)c1ccc2c(c1)N(Cc1ccccc1F)C(=O)c1ccccc1S2	i	i	i	i	20.6µM	i
COc1ccccc1N1CCN(Cc2cc(=O)oc3ccccc23)CC1	i	i	?	nt	?	i
Cc1ccc(S(=O)(=O)NC2CC(=O)N(c3ccc4c(c3)OCCO4)C2)cc1 (centres undefined)	i	i	?	i	?	i
Cn1cc(-c2nc3cnc(Oc4ccccc4)nc3n(C3CC3)c2=O)c2ccccc21	nt	nt	i	nt	i	nt
Cc1occc1C(=O)N/N=C/C=C/c1ccccc1[N+](=O)[O-]	-62	i	i	i	i	i
COc1ccccc1N1C(=NC(=O)CCc2ccccc2)SC2CS(=O)(=O)CC21 (centres undefined)	i	i	i	i	i	i
CCOC(=O)C1CCN(CC(=O)Nc2cc(S(=O)(=O)N3CCOCC3)ccc2C)CC1	i	i	i	nt	i	i
CCOCCn1ccc2c(OCC(=O)Nc3ccc(OC)cc3OC)cccc2c1=O	i	i	?	nt	i	i
CC(C)C(NC(=O)c1ccccc1)C(=O)OCc1cc([N+](=O)[O-])cc2c1OCOC2 (centres undefined)	i	i	12µM	i	15µM	i
CCOC(=O)c1ccc(-n2c(CN3CCC(O)CC3)nc3ccc([N+](=O)[O-])cc3c2=O)cc1	i	?	?	i	21µM	i
CCC(=Nc1ccccc1O)C1=C(O)CC(c2ccccc2)CC1=O (centres undefined)	i	?	?	i	?	i
Cc1nc(C(C)N(C)Cc2nc(-c3ccc4c(c3)OCO4)no2)c(C)s1 (centres undefined)	i	i	?	i	23µM	i
COc1cc(NC(=O)c2cc(-c3cccnc3)nc3ccc(Br)cc23)cc(OC)c1	i	i	20.6µM	i	?	i
CCN(CC(=O)Nc1ccc(OC)cc1)C(=O)Cc1cccs1	i	i	i	nt	i	i
O=c1c(O)c(-c2ccc(O)c(O)c2)oc2c(OC3OC(CO)C(O)C(O)C3O)c(O)cc(O)c12 (centres undefined)	nt	nt	i	i	?	nt
CC1(C)CC(=O)N(c2ccc(Cl)c(Cl)c2)C(=O)C1	i	i	i	nt	i	i
Cc1ccc(NC(=O)c2ccc(S(=O)(=O)N3CCCCC3)cc2)nc1	i	i	i	i	?	i
CC(NC(=O)CC12CC3CC(CC(C3)C1)C2)C(=O)O (centres undefined)	i	i	i	i	i	i
CC(C)(C)OC(=O)N1CCC(CC2CC(c3ccc(Cl)cc3)=NO2)(C(=O)NCC2CCCCC2)CC1 (centres undefined)	i	?	16µM	nt	23µM	i
O=C(NCC1CCCCC1)c1cc(Br)ccc1Cl	i	i	?	i	i	i
CCc1ccc(NC(=O)Cn2c(=O)n(CCCCC(=O)NCCc3ccccc3)c(=O)c3ccccc32)cc1	nt	i	i	i	i	i
COc1cccc(/C=N/n2c(N)nc3ccccc32)c1OC	-68	?	i	i	i	i
Cc1cc(C)c2nc(C)cc(Nc3ccc(C(=O)N4CCOCC4)cc3)c2c1	-64.9	i	i	nt	i	i
CS(=O)(=O)N1CCC(C(=O)N2CCN(c3ccccc3F)CC2)CC1	i	?	i	i	i	i
Cc1ccc2nc(NC(=O)CSc3nccn3Cc3ccc(F)cc3)sc2c1	nt	?	18.4µM	i	16.4µM	i
SMILES	IL-1B inflam inh	TGFb inhibitor	DT40 TDP1 no CPT	TDP1 block	TDP1 cell CPT	HepG2 tox
Oc1cccc(/C=N/NC(=S)Nc2cccnc2)c1O	-96	i	4.6µM	i	2.3µM	i
O=C(Nc1ncc(Cc2ccc(SC(F)F)cc2)s1)c1ccc(OC(F)F)cc1	i	?	1µM	i	1.3µM	i
CN(C)/C=N/c1nc(-c2ccc3ccccc3c2)cs1	-61	i	i	nt	i	i
COc1ccc(NC(=S)NC(NC(=O)c2cccc(Cl)c2)C(Cl)(Cl)Cl)c([N+](=O)[O-])c1 (centres undefined)	-60	22µM	?	i	?	i
COc1cc(OC)c(NC(=O)c2cnn(-c3cccc(Cl)c3C)c2C2CCN(C(=O)OC(C)(C)C)CC2)cc1Cl	nt	?	i	i	i	i
O=c1onc(-c2cccnc2)n1-c1ccccc1F	i	i	i	i	i	i
O=C(NCCc1nnc2n1CCN(Cc1ccc(F)cc1)CC2)c1ccco1	nt	nt	i	nt	i	nt
CN(C(=O)c1cccc(NC(=O)Cc2ccc(NC(=O)C3CCCN(C(=O)c4ccccc4)C3)cc2)c1)C1CCCC1 (centres undefined)	i	?	?	nt	?	i
Cc1ccc(NC(=O)CNC(=O)CC23CC4CC(CC(C4)C2)C3)c(O)c1	-52	i	i	i[0.505 µM]	i	i
CC(C)c1nc2oc3c(NCC4CCCO4)ncnc3c2c2c1CCC2 (centres undefined)	i	i	16µM	i	26µM	i
Cc1ccc(NC(=O)CN(C)C(=O)c2ccc3[nH]c4c(c3c2)CC(C)CC4)cc1 (centres undefined)	-51	?	i	i	?	i
CCOC(=O)c1c(C)n(C)c2ccc(O)c(CN(C)C)c12	-53	?	18µM	i	21µM	i
Cc1nc2cc(-c3ccc(Cl)cc3)nn2c(C)c1CCC(=O)NCc1ccco1	i	i	?	i	?	i
Cc1ccc(CS(=O)(=O)Cc2ccc(C(=O)NC3CCCC3)o2)cc1	i	i	?	i	i	i
CN(c1ccccc1)S(=O)(=O)c1cccc(NC(=O)Cc2n[nH]c(=O)c3ccccc23)c1	i	i	12µM	i	13µM	i
CCOC(=O)c1cnc2c(OC)cccc2c1Nc1cccc(O)c1	nt	i	nt	nt	nt	i
CC1(c2ccc(OC(F)F)cc2)NC(=O)N(CC(=O)NCCC2=CCCCC2)C1=O (centres undefined)	i	i	i	i	i	i
Cc1ccc(S(=O)(=O)NCC(c2ccco2)N2CCc3ccccc3C2)cc1 (centres undefined)	i	i	?	i	23.1µM	i
COc1ccc(Cc2noc(-c3ccc([N+](=O)[O-])cc3)n2)cc1OC	i	?	?	nt	26µM	i
Cc1cccc(-c2noc(-c3ccccc3OCC(=O)Nc3ccccc3[N+](=O)[O-])n2)c1	nt	i	16.4µM	i	?	i
COc1ccc(NC(=O)C2Cc3c(-c4ccc(Cl)cc4)ccnc3O2)cn1 (centres undefined)	i	i	21µM	nt	15µM	i

Bioassay records: PubChem, National Center for Advancing Translational Sciences (NCATS)
